Assay outcomes deposited in PubChem BioAssay by several laboratories.
A selection: hits, their analogues and other compounds. The true share with any hit is near 1.6%.
Vif imaging: inhibitors of HIV Vif. actives 0.35% (n = 340,000). AID 602346. inhibition, % at 7.49 µM. HEK293T cells, Vif self-association by quenched fluorescence, imaging, 24 h; in the data active = inhibition above about 50%, passing the limit was not always enough
Myeloid diff 2: compounds promoting myeloid differentiation. actives 1% (n = 360,000). ER-HoxA9 myeloid progenitors, lysozyme-GFP differentiation, flow cytometry. calls only at 10 µM;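 active = normalized GFP-positive differentiation at or above the plate's own cutoff, the solvent-only control mean plus 3 SD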;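 also: cells exposed to compound for four days before flow analysis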
Glyco luc inh: blocks N-linked glycosylation in D54 reporter cells; D54 ERlucT glycosylation luciferase reporter, 24 h; percent of 100 nM tunicamycin response; reporter increase, % at 12.5 µM; actives 0.23% (n = 360,000); AID 588692;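 active = mean luciferase reporter signal, scaled so untreated is 0 and the glycosylation-blocking control 100, at or above a set limit in every replicate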;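 also: luciferase carries N-glycosylation sites so blocking glycosylation raises the light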
RAD54 inh: RAD54 (human) branch migration inhibition; RAD54 Holliday junction branch migration, FAM/BHQ fluorescence; inhibition, % at 10.4 µM; actives 0.14% (n = 360,000);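 active = mean normalized replicate activity at least 40 and at least half of replicates scoring 40 or more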;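 also: inhibitors cause a drop in the FAM fluorescence signal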
ABCB6 inh MLPCN: human ABCB6 transporter inhibition; Q9NP58; K562-ABCB6 porphyrin accumulation, flow cytometry, 1 h; stronger effect = lower value; fluorescence ratio to DMSO, % at 10 µM; actives 0.19% (n = 360,000); AID 602162;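 active = fluorescence ratio to DMSO below 75%, the collection mean minus 3 SD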;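 also: signal is porphyrin accumulated inside mitochondria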
Myeloid diff: compounds promoting myeloid differentiation | shares compounds with Myeloid diff 2 | ER-HoxA9 myeloid progenitors, GFP/Mac1 double-positive flow | actives 2% (n = 2,300) | AID 651706 | calls only;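 active = share of green or green-and-red cells above 9 and 9% in run 1 or 4 and 3% in run 2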
GFP autofluor: flagged as fluorescent in myeloid differentiation counter-screen. shares compounds with Myeloid diff 2. ER-HoxA9 myeloid progenitors, no estrogen, GFP autofluorescence flow cytometry; vehicle wells 0%, positive control 100%. fluorescence response, % (test concentration not listed). actives 7.4% (n = 2,300);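 active = over 5% cells positive for green fluorescent reporter, or over 2% positive for both it and APC stain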
Numbers stand for hits; – = inactive; ? = inconclusive; · = not tested or not shown; + = active, no number.

SMILES	Vif imaging	Myeloid diff 2	Glyco luc inh	RAD54 inh	ABCB6 inh MLPCN	Myeloid diff	GFP autofluor
COc1ccc(S(=O)(=O)N(C)C[C@@H]2Oc3ncc(-c4ccncc4)cc3C(=O)N([C@@H](C)CO)C[C@@H]2C)cc1	·	·	·	–	·	·	·
O=C(O)c1cc(NC(=O)C2CCCO2)cc(NC(=O)C2CCCO2)c1 (stereo unspecified)	–	+	–	·	–	–	–
COc1ccccc1CN1CC[C@H]2[C@H](CO)Nc3ccc(-c4ccc(C(=O)N(C)C)cc4)cc3[C@H]21	·	·	·	–	·	·	·
CC(C)CNC(=O)c1ccccc1-c1ccccc1C(=O)O	–	–	–	–	–	–	–
O=Cc1sc(Nc2ccccc2)nc1Cl	–	+	–	·	–	–	51.7
O=C(Nc1cc(Cl)c(O)c(Cl)c1)C1CCCO1 (stereo unspecified)	–	–	–	–	–	·	·
CC(C)n1nnnc1C1c2ccccc2C(=O)N1Cc1ccco1 (stereo unspecified)	·	+	·	·	–	–	–
COc1cccc(-c2sc3ccccc3c2-c2ccc(OCCN3CCCC3)cc2)c1	–	–	–	–	–	·	·
CCCCN1C(=O)C(CC(=O)NCCc2ccccn2)CC(C(=O)N(C)C)=C1C (stereo unspecified)	–	–	–	–	–	–	18
COc1ccc2[nH]c(=O)c(CN(CC3CCCO3)C(=S)Nc3ccccc3)cc2c1 (stereo unspecified)	–	–	–	·	–	·	·
CCNC(=O)C[C@H]1CC[C@H]2[C@@H](COC[C@H](O)CN2C(=O)C2CC2)O1	·	·	·	–	·	·	·
COc1ccc(OC)c(C(=O)c2coc3ccc(OCC(=O)O)cc23)c1	–	–	–	–	–	·	·
Cc1ccc(-c2cnc3c(c2)C(=O)N([C@@H](C)CO)C[C@@H](C)[C@@H](CN(C)C(=O)c2cccnc2)O3)cc1	·	·	·	–	·	·	·
O=Cc1c(-c2ccccc2)cc2oc3ccccc3cc1-2	–	–	–	–	–	–	66
O=C(N/N=C/c1cccs1)c1cc(C2CC2)nc2ccccc12	–	?	–	·	–	·	·
CCOC(=O)c1ccc(NCn2c(=O)oc3ccccc32)cc1	–	–	–	–	–	–	44.5
CCCc1nc2c3ccccc3ccn2c1Cc1ccc(OC)cc1C	·	+	–	–	–	+	–
C[C@@H]1CCCCO[C@@H](CN(C)S(=O)(=O)c2ccc(F)cc2)[C@@H](C)CN([C@@H](C)CO)C(=O)c2cc(NS(=O)(=O)c3cn(C)cn3)ccc2O1	·	·	·	–	·	·	·
COc1cccc(-c2csc(N3CCN(CC(=O)Nc4ccc5c(c4)OCO5)CC3)n2)c1	?	–	–	–	–	–	–
COc1cc(OC)c2c(-c3cccc(-c4ccc(O)cc4)c3)cc(=O)oc2c1	–	+	–	–	–	–	–
COc1cccc(NC(=S)Nc2cccc3ccccc23)c1	–	–	–	–	–	–	–
COc1ccccc1NC(=O)c1cccc(S(=O)(=O)N2CCN(c3ccccc3)CC2)c1	–	–	–	·	–	–	–
O=C(C[C@@H]1CC[C@@H]2[C@H](COC[C@H](O)CN2Cc2cccc(C(F)(F)F)c2)O1)NCCc1ccccc1	·	·	·	–	·	·	·
CCOc1ccc(Nc2cc(C)c3ccccc3n2)cc1	–	–	–	–	–	·	·
CN(C)C(=O)c1ccc(-c2ccc([C@H]3[C@@H](CO)N4CCCCN(C(=O)C5CCC5)C[C@@H]34)cc2)cc1	·	·	·	–	·	·	·
SMILES	Vif imaging	Myeloid diff 2	Glyco luc inh	RAD54 inh	ABCB6 inh MLPCN	Myeloid diff	GFP autofluor
CC1(C)OC(=O)N(CCc2ccccc2)C1(C)O (stereo unspecified)	–	–	–	–	–	–	–
CC1Cc2c([nH]c(=O)n(-c3ccccc3)c2=O)O1 (stereo unspecified)	–	–	–	·	–	–	–
COc1ccc(-c2ccc(C(=O)NCc3ccc(F)c(F)c3)c3occc23)c(C)c1	–	–	–	–	–	·	·
C[C@H](CO)N1C[C@H](C)[C@H](CN(C)Cc2ccc(C(=O)Nc3ccccc3N)cc2)Oc2ccc(NS(=O)(=O)c3cn(C)cn3)cc2C1=O	·	·	·	–	·	·	·
CCCn1ncc(CN2CCC(C(=O)Nc3cccc(-c4cccc(F)c4)c3)CC2)c1C	–	+	–	–	–	–	–
Cc1cc(/C=C2\SC(=S)NC2=O)c(C)n1-c1ccccc1	–	–	–	–	–	–	6.9
CC(C)(C)c1ccc(C(=O)NNC(=O)CCC(=O)Nc2ccccc2)cc1	–	+	–	–	–	–	–
Cc1ccc(C2=NN(C(=S)Nc3ccccc3)C(c3ccco3)C2)cc1 (stereo unspecified)	–	–	–	–	–	·	·
